From the supplement of paper PMC7156485
± gives the standard deviation of the averaged measurements.

Experiments:
Details in all cases: concentration: 10 µM; 24 h
HCC1569 [1] = experiment: cell number relative to DMSO (% of DMSO); higher = more cells (less growth inhibition / toxicity)
Procedure, shortened: (§1)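 Using 384-well plates with 800 cells per well in RPMI plus 10% FBS, HCC1569 and TDF cells were exposed to compounds at 10 µM, in triplicate, for 24 h at 37 °C. Imaging of six fields per well at ×10 followed H1.0 and DAPI staining. The reported quantity, H1.0 nuclear intensity or cell number, is a median of replicates given as percent of the plate control, and HCC1569 values were smoothed for positional effects.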

TDF [2] = experiment: as above
Procedure, shortened: as §1

TDF [3] = experiment: H1.0 immunofluorescence intensity relative to DMSO (% of DMSO); higher = stronger H1.0 induction, active = 120 or more
Procedure, shortened: as §1

HCC1569 [4] = experiment: H1.0 immunofluorescence intensity relative to DMSO (% of DMSO); higher = stronger H1.0 induction, active = 140 or more
Procedure, shortened: as §1
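Throughout, for H1.0 immunofluorescence intensity relative to DMSO: TDF is a line of transformed human dermal fibroblasts of mesenchymal origin.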
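Throughout, for cell number relative to DMSO: TDF denotes transformed human dermal fibroblasts of mesenchymal origin.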

In the case of Cc1cccc(-c2nn(C(=S)Nc3ccccc3)cc2-c2ccnc3ccccc23)n1, the cell number (HCC1569 [1]) is reported as 98.7, the cell number (TDF [2]) is reported as 97.7 and the H1.0 immunofluorescence intensity (TDF [3]) is reported as 82.2 (inactive). For the same compound, the H1.0 immunofluorescence intensity (HCC1569 [4]) was 134 (inactive).

In the case of CC(C)(C(=O)O)c1ccc(C(O)CCCN2CCC(C(O)(c3ccccc3)c3ccccc3)CC2)cc1.Cl (stereo not drawn) [Fexofenadine hydrochloride], the cell number (HCC1569 [1]) is reported as 105, the cell number (TDF [2]) is reported as 111 and the H1.0 immunofluorescence intensity (TDF [3]) is reported as 91.2 (inactive). The H1.0 immunofluorescence intensity (HCC1569 [4]) was 90.5 (inactive).

For CCCCNc1cc(C(=O)O)cc(S(N)(=O)=O)c1Oc1ccccc1 [Bumetanide], the cell number (HCC1569 [1]) was 102.7 ± 0.95, the cell number (TDF [2]) was 105 ± 2 and the H1.0 immunofluorescence intensity (TDF [3]) was 96.4 (inactive). The H1.0 immunofluorescence intensity (HCC1569 [4]) was 100 (inactive).

For O=C1CC(c2ccc(O)cc2)Oc2cc(OC3OC(CO)C(O)C(O)C3O)cc(O)c21 (stereo not drawn) [Narigenin-7-O-glucoside], the cell number (HCC1569 [1]) was 101, the cell number (TDF [2]) was 103 and the H1.0 immunofluorescence intensity (TDF [3]) was 97.8 (inactive). The H1.0 immunofluorescence intensity (HCC1569 [4]) was 86.5 (inactive).

With O=C(O)c1cn(-c2ccc(F)cc2)c2cc(N3CCNCC3)c(F)cc2c1=O [Sarafloxacin] the cell number (HCC1569 [1]) was 105, the cell number (TDF [2]) was 95.3 and the H1.0 immunofluorescence intensity (TDF [3]) was 99.5 (inactive). The H1.0 immunofluorescence intensity (HCC1569 [4]) was 95.9 (inactive).

In the case of CCCCC1C(=O)N(c2ccccc2)N(c2ccccc2)C1=O [Phenylbutazone], the cell number (HCC1569 [1]) is reported as 101 ± 1.3, the cell number (TDF [2]) is reported as 106 ± 10 and the H1.0 immunofluorescence intensity (TDF [3]) is reported as 93.7 (inactive). The H1.0 immunofluorescence intensity (HCC1569 [4]) was 97.5 (inactive).

For CCCC(=O)NCCc1c2n(c3ccc(OC)cc13)CCCc1ccccc1-2, the cell number (HCC1569 [1]) was 96.8, the cell number (TDF [2]) was 109 and the H1.0 immunofluorescence intensity (TDF [3]) was 84.7 (inactive). The H1.0 immunofluorescence intensity (HCC1569 [4]) was 100 (inactive).
